Compound activity from PubChem.
Shown are actives, neighbours in structure and some others; about 8% of the full set was active somewhere.
FBPA coupling cs = coupling enzyme interference in Giardia aldolase counter-screen; hit rate 0.67% among 290,000; AID 2472; coupling enzyme system counterscreen, AmpLite Red fluorescence; activity change, negative = inhibition, % at 58.2 µM, hits read low; in the data active = activity change below about -30%
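Activity here indicates interference with the coupling reaction, not aldolase inhibition. Compounds at 57.5 uM final met coupling enzymes for 10 min at RT; substrate and AmpLite Red detection followed, with a 525/598 nm fluorescence read after 20 min.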
RORgamma inh = ROR gamma (mouse) transcription inhibition | hit rate 5.4% among 310,000 | Drosophila S2 Gal4-RORgamma UAS-luciferase reporter, 20 h | Potency, µM (titrated, usually from 53.6 µM), hits mostly inhibitors | AID 2551 | P51450; also: nearly all actives have a fitted effect of over 60% in size
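Drosophila S2 cells stably expressing Gal4-DBD/mouse RORγ fusion under metallothionein promoter plus UAS-luciferase; compound 1 h, then 700 uM CuSO4 induction for 20 h at ambient temperature; inhibition read as reduced luminescence.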
ELG1 DNA repair = inhibitors of ELG1-dependent DNA repair in HEK293T cells; HEK293T ELG1-luciferase reporter, luminescence, 16 h; DNA damage induced by 5-fluorouridine; Potency, µM (doses to about 46.1 µM), most hits filed as inhibitors; hit rate 2.3% among 330,000; also: nearly all actives have a fitted effect of over 55% in size
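5-Fluorouridine DNA damage + compound/DMSO, 2,000 cells/well, 16 h, 37 °C/5% CO2. ONE-Glo, 30 min RT, luminescence. Readout = decrease in reporter signal.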
TSHR antagonist = human thyrotropin receptor antagonism | P16473 | TSHR-expressing cells, TSH-stimulated cAMP HTRF, 2 h; hits give low values | activity change, negative = inhibition, % at 11.5 µM | hit rate 0.2% among 330,000 | AID 504810;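 active = activity change below a set negative limit, meaning inhibition stronger than a set level, cut at about -70% in these data; inconclusive = activity change between two set negative limits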
Target sequence (P16473 whole entry, looked up): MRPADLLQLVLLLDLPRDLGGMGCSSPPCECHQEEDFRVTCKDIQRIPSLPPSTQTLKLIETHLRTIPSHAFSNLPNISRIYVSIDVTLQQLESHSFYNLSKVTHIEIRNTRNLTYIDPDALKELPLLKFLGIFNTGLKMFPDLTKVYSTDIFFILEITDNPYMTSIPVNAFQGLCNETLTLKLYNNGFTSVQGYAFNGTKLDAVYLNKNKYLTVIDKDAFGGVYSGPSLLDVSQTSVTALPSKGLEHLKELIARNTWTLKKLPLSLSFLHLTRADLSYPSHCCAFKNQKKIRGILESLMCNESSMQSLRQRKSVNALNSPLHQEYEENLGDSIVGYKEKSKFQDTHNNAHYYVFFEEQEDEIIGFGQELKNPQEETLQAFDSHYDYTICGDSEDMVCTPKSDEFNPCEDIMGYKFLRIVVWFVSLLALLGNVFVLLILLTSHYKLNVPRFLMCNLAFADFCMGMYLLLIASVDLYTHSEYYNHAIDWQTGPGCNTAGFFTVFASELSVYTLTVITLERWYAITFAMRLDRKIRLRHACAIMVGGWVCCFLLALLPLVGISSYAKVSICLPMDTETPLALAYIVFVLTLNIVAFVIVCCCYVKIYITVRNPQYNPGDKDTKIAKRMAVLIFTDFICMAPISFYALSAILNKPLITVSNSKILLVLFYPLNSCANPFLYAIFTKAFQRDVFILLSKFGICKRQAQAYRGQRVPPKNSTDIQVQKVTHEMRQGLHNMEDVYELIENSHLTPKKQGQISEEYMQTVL
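TSHR-expressing cells were treated with compounds, then stimulated with TSH at EC80 (4nM final) for 2 hours at 37 deg C. Cellular cAMP was measured by HTRF competition between lysate cAMP and cAMP-d2 for a cryptate-labelled anti-cAMP antibody.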
Gal4-VP16 FLuc = counter-screen for ROR gamma inhibitors: Gal4-VP16 reporter; Drosophila S2 Gal4-VP16 UAS-luciferase, luminescence, 20 h; Potency, µM (highest dose often 53.6 µM), most hits filed as inhibitors; hit rate 3.5% among 310,000; AID 2546;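 also: Gal4-VP16 expression switched on by copper sulfate through the metallothionein promoter; nearly all actives have a fitted effect of over 50% in size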
Of the large screens only hits and unclear results are named; the others gave an inactive call. Unless noted, calls follow the shape of the dose curve; as a rule, active = well fitted curve in the direction sought with a large enough effect; inconclusive = small, poorly fitted or top-dose-only effect, or another doubt; inactive = no such curve, though single readings can be large; an effect the other way counts as inactive or inconclusive.

Cc1ccc(OCCn2cnc3c(N)ncnc32)cc1	ELG1 DNA repair inconclusive
Cc1ccc(/C=C2\SC(=S)N(CC3CCCO3)C2=O)o1 (stereo not given)	RORgamma inh 12.6µM, Gal4-VP16 FLuc inconclusive
Cc1cc(C)n(-c2nc(Nc3ccccc3C)nc(-n3nc(C)cc3C)n2)n1	RORgamma inh 2.82µM, ELG1 DNA repair inconclusive, Gal4-VP16 FLuc 10µM (no result: FBPA coupling cs)
Cc1ccc(NC(=O)c2cc(C)nc3ccccc23)cc1	none
COC(=O)C(Cc1ccccc1)NC(=S)NC(=O)c1ccccc1 (stereo not given)	RORgamma inh 3.2µM, Gal4-VP16 FLuc inconclusive
COc1ccc2[nH]c(=O)c(C(c3nnnn3CC3CCCO3)N3CCCCC3)cc2c1 (stereo not given)	none
O=C(COC(=O)c1ccc(Br)o1)Nc1cccc(S(=O)(=O)N2CCOCC2)c1	none (no result: FBPA coupling cs, RORgamma inh, Gal4-VP16 FLuc)
COc1ccc(C2C=C(c3ccc(F)cc3)NC(=S)N2)cc1OC (stereo not given)	RORgamma inh 8.9µM, ELG1 DNA repair inconclusive, Gal4-VP16 FLuc inconclusive
CCOc1cccc(-c2nnc3n2N=C(c2cc(OC)ccc2OC)CS3)c1	RORgamma inh inconclusive, ELG1 DNA repair 5.2µM
O=C(NN=C1c2ccccc2-c2ccccc21)c1ccccn1	RORgamma inh 3.2µM, Gal4-VP16 FLuc 4.5µM
CCNC(=O)NC(=O)CSc1ccc(S(=O)(=O)N2CCOCC2)cn1	none (no result: FBPA coupling cs, RORgamma inh, Gal4-VP16 FLuc)
Cc1c(OCC(=O)N2CCC(C(=O)NCCCC(=O)O)CC2)ccc2c1oc(=O)c1ccccc12	ELG1 DNA repair inconclusive
CCOC(=O)c1c(C)oc2c1c(C(c1ccccc1)N1CCOCC1)c(O)c1ccccc12 (stereo not given)	FBPA coupling cs -42, RORgamma inh inconclusive, ELG1 DNA repair inconclusive, Gal4-VP16 FLuc 10µM
COc1ccc(-n2c(-c3ccc(C)cc3)n[nH]c2=S)cc1	RORgamma inh 1.4µM, Gal4-VP16 FLuc 3.2µM
Cc1ccc2c(c1)nnn2C1CCN(S(=O)(=O)c2ccc(C(=O)N3C(C)CCCC3C)cc2)CC1 (stereo not given)	RORgamma inh inconclusive, ELG1 DNA repair inconclusive, Gal4-VP16 FLuc 16µM (no result: FBPA coupling cs)
CC1(c2cccc(Br)c2)NC(=O)N(CC(=O)Nc2ccc(F)cc2)C1=O (stereo not given)	none
Cc1onc(-c2c(F)cccc2Cl)c1C(=O)N1CCN(c2ncc(Br)cn2)CC1	ELG1 DNA repair 13µM
O=S(=O)(Nc1cc(O)cc2cccnc12)c1ccc(Cl)s1	FBPA coupling cs -64, RORgamma inh 4µM, Gal4-VP16 FLuc inconclusive (no result: ELG1 DNA repair, TSHR antagonist)
COc1cc(OC)cc(-c2cc3nc(C)c(CCC(=O)NC(C)CCc4ccco4)c(C)n3n2)c1 (stereo not given)	RORgamma inh inconclusive, ELG1 DNA repair 12.6µM
Fc1cccc(Cl)c1CNCc1cccnc1	TSHR antagonist -106
O=C(NN=C1CCCCCC1)c1cc(-c2ccccc2)nc2ccccc12	RORgamma inh inconclusive
CC(=O)N(C)c1ccc(NC(=O)CCN2C(=O)c3ccccc3C2=O)cc1	none
O=C(N/N=C/C(Cl)=C/c1ccccc1)c1ccccn1	RORgamma inh inconclusive, ELG1 DNA repair inconclusive, Gal4-VP16 FLuc inconclusive
Cc1ccc(CSC(Nc2ccc(F)cc2)=C(C#N)C#N)cc1	RORgamma inh inconclusive, ELG1 DNA repair inconclusive, Gal4-VP16 FLuc 25µM
CCCCC(=O)NC(=S)Nc1nnn(CCC)n1	RORgamma inh 0.112µM, Gal4-VP16 FLuc 0.562µM
COc1ccc(Cl)cc1NC(=O)C(OC)c1ccccc1 (stereo not given)	none
Cc1ccc2oc(-c3cccc(NC(=S)NC(=O)c4cccs4)c3)nc2c1	ELG1 DNA repair inconclusive
Cc1c(C(=O)OCc2nc3scc(-c4ccccc4)c3c(=O)[nH]2)cccc1[N+](=O)[O-]	RORgamma inh inconclusive, ELG1 DNA repair inconclusive
COc1ccccc1CCNC(=O)CN1C(=O)c2ccccc2S1(=O)=O	none (no result: FBPA coupling cs, RORgamma inh, Gal4-VP16 FLuc)
CCc1ccc2c(c1)c1nnc(NN)nc1n2C	none
COc1cc(C(=O)OCC(=O)Nc2ccc(OC(F)F)cc2)cc(OC)c1OC	RORgamma inh inconclusive
COc1cccc(-c2nnc3n2N=C(c2ccc(OC)cc2OC)CS3)c1	RORgamma inh inconclusive, Gal4-VP16 FLuc 7.9µM (no result: ELG1 DNA repair, TSHR antagonist)
Cc1cc(C)c(NC(=O)COC(=O)c2ccncc2)c(C)c1	ELG1 DNA repair inconclusive (no result: FBPA coupling cs, RORgamma inh, Gal4-VP16 FLuc)
